This is a sample that favours compounds with a hit; in the whole collection about 2.9% have one here.
ERa SRC1 pot – enhancers of ERα–SRC-1 coactivator binding, primary screen, biochemical, TR-FRET, ERα LBD, low estradiol; 86,000 compounds, 1.3% hits; coactivator binding (% of control), % at 25.6 µM; Estrogen receptor (Homo sapiens), P03372; TR-FRET ERalpha-LBD/SRC-Cy5 coactivator binding, 2 h; 100 = basal binding, no effect; in the data active means activity above about 200%;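 further: binding measured in presence of low estradiol as agonist stimulus; 0% = peptide alone without receptor and 100% = receptor with peptide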
MRP reversal – reversal of MRP1-mediated doxorubicin resistance, primary screen, H69AR cells, doxorubicin co-treatment; H69AR cells + 2 uM doxorubicin, CellTiter-Glo, 72 h; differential viability (reversal), % at 10 µM; 85,000 compounds, 0.04% hits; AID 602, 2007;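 active means viability drop by adding the cancer drug above about 55%, with treated viability meeting a 40% cutoff, limit read from the data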;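 further: viability without doxorubicin minus viability with 2 µM doxorubicin for each compound; larger differential means the compound sensitizes cells more to doxorubicin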
ERb SRC1 inh – inhibitors of ERβ-SRC1 coactivator interaction, primary screen, biochemical, TR-FRET, ERβ LBD, SRC-1 peptide | TR-FRET ER-beta LBD / SRC1-Cy5 peptide binding; receptor agonist-loaded with 1 µM estradiol | AID 633, 2007 | 86,000 compounds, 1.3% hits | inhibition, % at 25.6 µM | Estrogen receptor beta (Homo sapiens), Q92731;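 active means compounds whose percent inhibition of the receptor-coactivator binding signal exceeds about 50% in the single-dose screen, limit read from the data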;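 further: 0% = receptor plus peptide wells without compound and 100% = peptide-only wells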
MRP-1 activ – H69AR viability gain despite doxorubicin, primary screen, MRP-1 activator project, H69AR cells, CellTiter-Glo; viability increase, % at 10 µM; AID 799, 2007; viability rescue; 140,000 compounds, 0.61% hits;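 active means viability gain under doxorubicin at or above a set limit, the compound median plus 3 SD, cut at about 4.7% in these data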;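 further: MRP-1 overexpressing cells given doxorubicin 25 µM after compound pretreatment; 18-22 h compound pretreatment then 72 h with doxorubicin before readout; 0% = doxorubicin-only wells and 100% = vehicle-treated cells without doxorubicin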
Smad3 inh – Smad3/FoxH1 peptide binding inhibitors, primary screen, biochemical, TR-FRET; Mothers against decapentaplegic homolog 3 (Homo sapiens), P84022; TR-FRET Smad3/Dy647-FoxH1 peptide binding, europium anti-His; inhibition, % at 25 µM; 88,000 compounds, 0.29% hits;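 active means compounds that reduce the energy-transfer binding signal between the protein and its labelled peptide by more than half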;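 further: 0% = Smad3 plus labelled peptide maximal FRET and 100% = peptide-only background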
Target sequence (P84022 whole entry, looked up): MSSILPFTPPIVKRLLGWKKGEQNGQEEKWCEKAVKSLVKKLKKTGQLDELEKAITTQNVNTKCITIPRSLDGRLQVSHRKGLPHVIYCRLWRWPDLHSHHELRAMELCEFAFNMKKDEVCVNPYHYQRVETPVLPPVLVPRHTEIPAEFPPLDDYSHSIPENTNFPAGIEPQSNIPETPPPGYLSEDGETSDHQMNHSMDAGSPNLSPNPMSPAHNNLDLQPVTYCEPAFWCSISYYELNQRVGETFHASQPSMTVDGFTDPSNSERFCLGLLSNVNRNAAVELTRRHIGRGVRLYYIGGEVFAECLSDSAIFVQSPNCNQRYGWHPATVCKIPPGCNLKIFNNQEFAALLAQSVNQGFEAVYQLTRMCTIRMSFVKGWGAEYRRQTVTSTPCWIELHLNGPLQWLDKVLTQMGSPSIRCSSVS
ERa SRC1 inh – ERα–SRC-1 coactivator interaction inhibitors, primary screen, biochemical, TR-FRET, ERα LBD, estradiol-bound. Estrogen receptor (Homo sapiens), P03372. 86,000 compounds, 1.7% hits. inhibition, % at 25.6 µM. TR-FRET ER-alpha LBD / SRC-1 peptide. AID 629, 2007; in the data active means inhibition above about 50%;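 further: 0% = receptor plus peptide control and 100% = peptide only without receptor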
* marks the source's active call; other numbers are inactive results; [ ] = remark or other dose.

For CCOC(=O)c1nnc(-c2ccc(C)cc2)nc1Oc1ccccc1Cl the results were MRP-1 activ -0.2.
OC[C@H]1O[C@@H](O)[C@H](N=Cc2ccc3c(c2)OCO3)[C@@H](O)[C@@H]1O was read as Smad3 inh -19.4.
`CC(=O)/C(=C\c1ccccc1F)C(=O)c1ccccc1` gave Smad3 inh -6.5.
For CCOC(=O)c1ccc(N2C(=O)c3n[nH]c(C)c3C2c2ccc(OC)cc2OC)cc1 (centres undefined) the results were ERa SRC1 pot 80.5, MRP reversal 0.8, ERb SRC1 inh 3.4, MRP-1 activ 9.4*, Smad3 inh -0.7 and ERa SRC1 inh -1.6.
For Cc1ccccc1Cn1c(CN2CCc3ccccc3C2)nc2c1c(=O)n(C)c(=O)n2C the results were ERa SRC1 pot 109.2, MRP reversal 43.5, ERb SRC1 inh 96.8*[fluorescence artefact?], MRP-1 activ -4.3, Smad3 inh 2.3 and ERa SRC1 inh 3.4.
Cc1ccccc1-n1c(Cn2c(=O)sc3ccccc32)nnc1SCC(=O)NCC1CCCO1 (centres undefined) was read as ERa SRC1 pot 88.6, MRP reversal 15.3, ERb SRC1 inh 11.4, MRP-1 activ -0.5, Smad3 inh 0.3 and ERa SRC1 inh 11.6.
NNC(=O)c1ccc[n+](CCc2ccccc2)c1 was read as Smad3 inh 0.4.
`O=C(COc1ccc(-n2cnnn2)cc1)NC1CCCCC1` gave ERa SRC1 pot 105.6, MRP reversal 15.3, ERb SRC1 inh 23.9, MRP-1 activ -2.0, Smad3 inh 4.2 and ERa SRC1 inh 6.8.
Cc1ccc(CNC(=O)COc2ccccc2-c2ccccc2)cc1 was read as MRP-1 activ -0.7.
Screening Oc1c(C=Nc2cccc3cccnc23)sc2ccccc12 returned ERa SRC1 pot 63.7, MRP reversal -5.6, ERb SRC1 inh 50.8*[fluorescence artefact?], MRP-1 activ -5.8, Smad3 inh 0.2 and ERa SRC1 inh 78.8*.
CNc1ncc(Cc2ccccc2)s1 was read as MRP-1 activ -1.2.
For Cc1cc(C)c(C#N)c(SCC(=O)Nc2nnc(-c3ccccc3)s2)n1 the results were ERa SRC1 pot 207.5*[fluorescence artefact?], MRP reversal 31.0, ERb SRC1 inh 6.2, MRP-1 activ 1.6, Smad3 inh -9.7 and ERa SRC1 inh -14.7.
For CCC(=O)Oc1ccc(C/C(=N\O)c2ccc(O)cc2O)o1 the results were ERa SRC1 pot 12.6, MRP reversal -24.4, ERb SRC1 inh 78.1*[fluorescence artefact?], MRP-1 activ -2.1, Smad3 inh 7.9 and ERa SRC1 inh 69.6*[fluorescence artefact?].
For COc1cc2c(=O)n(Cc3ccccc3)c(=O)n(CC(=O)NCc3ccco3)c2cc1OC the results were ERa SRC1 pot 348.6*[fluorescence artefact?], MRP reversal 8.9, ERb SRC1 inh 4.1, MRP-1 activ -3.1, Smad3 inh -139.5 and ERa SRC1 inh 36.5.
For Cc1nc(=O)c(-c2ccccc2)c(C)n1-c1ccc(O)cc1 the results were ERa SRC1 pot 90.9, MRP reversal 3.0, ERb SRC1 inh 17.5, MRP-1 activ 5.3*, Smad3 inh 0.7 and ERa SRC1 inh 9.1.
For Cc1ccc(CN2C(=O)/C(=C3\SC(N4CCOCC4)=NC3=O)c3cc(Br)ccc32)cc1 the results were ERa SRC1 pot 10.7, MRP reversal -4.8, ERb SRC1 inh 12.9, Smad3 inh -1.5 and ERa SRC1 inh 24.1.
`COc1ccc(CN2CCN(S(=O)(=O)c3ccc(F)cc3)CC2)cc1OC` gave ERa SRC1 pot 100.6, MRP reversal 6.7, ERb SRC1 inh -4.1, MRP-1 activ -1.0, Smad3 inh -2.0 and ERa SRC1 inh -3.0.
`Nc1ccc(-c2nc3c(Cl)c(N)ccc3[nH]2)cc1` gave ERa SRC1 pot 109.0, MRP reversal -2.3, ERb SRC1 inh 52.5*[fluorescence artefact?], MRP-1 activ -5.6, Smad3 inh 2.1 and ERa SRC1 inh 5.7.
Screening CC(C)Cn1c(CN2C(=O)c3ccccc3C2=O)nc2ccccc2c1=O returned ERa SRC1 pot 370.3*[fluorescence artefact?], MRP reversal 6.8, ERb SRC1 inh 25.1, MRP-1 activ 0.3, Smad3 inh 27.5 and ERa SRC1 inh 29.0.
Screening Cc1cc2c(=O)[nH]c(N)nc2nc1C returned Smad3 inh -25.1.
`COc1ccc(NC(=O)C2CCCO2)cc1` (centres undefined) gave ERa SRC1 pot 109.0, MRP reversal 1.7, ERb SRC1 inh 2.6, MRP-1 activ 1.6, Smad3 inh 7.1 and ERa SRC1 inh -1.4.
Screening COc1ccc(NC(=O)Cc2nn(C)c(=O)c3ccccc23)c2ncccc12 returned ERa SRC1 pot 216.6*, MRP reversal 3.4, ERb SRC1 inh 17.2, Smad3 inh 3.8 and ERa SRC1 inh -5.0.
For COc1cc2c3nnc(-c4ccc(F)cc4)c-3cn(Cc3ccccc3)c2cc1OC the results were ERa SRC1 pot 424.1*[fluorescence artefact?], MRP reversal 0.7, ERb SRC1 inh 38.6, MRP-1 activ -3.3, Smad3 inh -116.3 and ERa SRC1 inh 32.7.
`O=C(NCCc1ccccc1)C1CCN(S(=O)(=O)c2cccnc2)CC1` gave ERa SRC1 pot 114.4, MRP reversal 7.0, ERb SRC1 inh -3.4, MRP-1 activ -2.2, Smad3 inh 3.9 and ERa SRC1 inh 58.5*[fluorescence artefact?].
O=C(Nc1nncs1)C1COc2ccccc2O1 (centres undefined) was read as ERa SRC1 pot 103.0, MRP reversal 16.3, ERb SRC1 inh -11.9, MRP-1 activ -2.4, Smad3 inh 12.7 and ERa SRC1 inh -5.1.
Screening Cc1nc2c(F)c(F)c(C(F)(F)F)c(F)c2[nH]1 returned ERa SRC1 pot 126.5, MRP reversal -1.7, ERb SRC1 inh 1.5, MRP-1 activ 1.1, Smad3 inh -11.1 and ERa SRC1 inh 0.2.
`O=C(CCc1ccccc1)N/N=C/c1cc(Br)ccc1O` gave MRP-1 activ 6.4*.
COc1ccccc1N(C(C)=O)c1nc(C)cc(C)c1C#N was read as ERa SRC1 pot 107.2, MRP reversal -15.7, ERb SRC1 inh 1.8, MRP-1 activ -2.1, Smad3 inh -4.6 and ERa SRC1 inh 2.1.
`CCC(C)c1ccc2oc(-c3ccc(NC(=O)Cn4cnc5c(=O)n(C)c(=O)n(C)c54)cc3)nc2c1` (centres undefined) gave ERa SRC1 pot 99.2, MRP reversal 0.4, ERb SRC1 inh 42.7, MRP-1 activ -6.2, Smad3 inh 5.7 and ERa SRC1 inh 71.8*[fluorescence artefact?].
Screening O=[N+]([O-])c1nccn1C[C@H](O)CN1CCCCC1 returned Smad3 inh 0.3.
For CSc1nc2ccc3nc(NC(=O)c4ccc(Cl)s4)sc3c2s1 the results were ERa SRC1 pot 87.5, MRP reversal 3.6, ERb SRC1 inh 35.3, MRP-1 activ -2.2, Smad3 inh -10.8 and ERa SRC1 inh 58.8*[fluorescence artefact?].

Screens (PubChem BioAssay)
